Laboratory results from PubChem BioAssay (Tox21).
“And” between values parts separate entries of the source, which are not always exact repeats. Equal values may be shown once. Inconclusive results are not listed. Entries that show only a call come without a potency. The source holds several records for some structures; these can differ, active in one and inactive in another. The source made the active and inactive calls. Unless noted, calls follow the shape of the dose curve; as a rule, active = well fitted curve in the direction sought with a large enough effect in the repeat runs; inconclusive = weak or mixed curves; inactive = no such curve, though single readings can be large; an effect the other way counts as inactive or inconclusive.

What was measured:
[1] = qHTS assay to identify small molecule agonists of the peroxisome proliferator-activated receptor delta (PPARd) signaling pathway - cell viability counter screen (AID 743211); also: nearly all actives have a fitted effect of over 55% in size; also: potency is read from the fitted curve at half-maximal effect
Procedure, shortened: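 HEK293H PPARd-bla, 3000 cells/well; 5 h preincubation 37C/5% CO2; cpd in DMSO, 17 h 37C; B/G FRET substrate 2 h RT; CellTiter-Glo 30 min RT, luminescence.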

[2] = qHTS assay to identify small molecule antagonists of the peroxisome proliferator-activated receptor delta (PPARd) signaling pathway - cell viability counter screen (AID 743213); also: nearly all actives have a fitted effect of over 50% in size; also: potency is read from the fitted curve at half-maximal effect
Procedure, shortened: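 HEK293H cells with the PPARd UAS-bla reporter, co-treated 17 h at 37 C with compounds and L165041 (300 nM final), were lysed with CellTiter-Glo. Luminescence indicated viable cell content.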

[3] = molecular target: Peroxisome proliferator-activated receptor delta (Homo sapiens) (UniProt Q03181); experiment: qHTS assay to identify small molecule antagonists of the peroxisome proliferator-activated receptor delta (PPARd) signaling pathway (AID 743215; active = well fitted inhibition curve with a large enough effect in the signal ratio in the repeat runs, not every such curve was filed as active; the % refers to the signal ratio;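 also: cells stimulated with agonist L165041 at 300 nM final during compound exposure; series mostly up to about 62 µM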)
Sequence of Peroxisome proliferator-activated receptor delta (Homo sapiens) (Q03181 whole entry, looked up): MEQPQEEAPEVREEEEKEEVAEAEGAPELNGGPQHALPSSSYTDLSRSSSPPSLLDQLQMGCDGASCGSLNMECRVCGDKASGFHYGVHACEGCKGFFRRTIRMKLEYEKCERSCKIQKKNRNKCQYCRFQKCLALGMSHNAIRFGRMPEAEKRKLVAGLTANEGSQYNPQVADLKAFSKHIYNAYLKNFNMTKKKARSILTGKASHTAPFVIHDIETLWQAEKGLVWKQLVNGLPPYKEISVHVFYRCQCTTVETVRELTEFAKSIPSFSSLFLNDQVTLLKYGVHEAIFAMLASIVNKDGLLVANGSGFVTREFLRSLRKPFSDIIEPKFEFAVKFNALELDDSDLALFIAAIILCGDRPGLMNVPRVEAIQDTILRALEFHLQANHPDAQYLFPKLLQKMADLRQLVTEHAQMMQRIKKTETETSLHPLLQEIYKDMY
Procedure, shortened: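 PPARd UAS-bla HEK293H cells were pre-incubated 5 h at 37 C, then given test compounds in DMSO plus agonist L165041 (300 nM final). After 17 h at 37 C, beta-lactamase FRET substrate was added; fluorescence read after 2 h at room temperature.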

[4] = qHTS assay to identify small molecule agonists of the farnesoid-X-receptor (FXR) signaling pathway - cell viability counter screen (AID 743218); also: nearly all actives have a fitted effect of over 45% in size; also: potency is read from the fitted curve at half-maximal effect
Procedure, shortened: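 FXR-UAS-bla HEK 293T cells, plated 5 h at 37 C, were exposed to compounds for 16 h at 37 C. CellTiter-Glo was then added to the same wells as the bla readout; luminescence read after 30 min at room temperature.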

[5] = molecular target: Vitamin D3 receptor (Homo sapiens) (UniProt P11473); experiment: qHTS assay to identify small molecule agonists of the vitamin D receptor (VDR) signaling pathway (AID 743222; calls by dose curve)
Sequence of Vitamin D3 receptor (Homo sapiens) (P11473 whole entry, looked up): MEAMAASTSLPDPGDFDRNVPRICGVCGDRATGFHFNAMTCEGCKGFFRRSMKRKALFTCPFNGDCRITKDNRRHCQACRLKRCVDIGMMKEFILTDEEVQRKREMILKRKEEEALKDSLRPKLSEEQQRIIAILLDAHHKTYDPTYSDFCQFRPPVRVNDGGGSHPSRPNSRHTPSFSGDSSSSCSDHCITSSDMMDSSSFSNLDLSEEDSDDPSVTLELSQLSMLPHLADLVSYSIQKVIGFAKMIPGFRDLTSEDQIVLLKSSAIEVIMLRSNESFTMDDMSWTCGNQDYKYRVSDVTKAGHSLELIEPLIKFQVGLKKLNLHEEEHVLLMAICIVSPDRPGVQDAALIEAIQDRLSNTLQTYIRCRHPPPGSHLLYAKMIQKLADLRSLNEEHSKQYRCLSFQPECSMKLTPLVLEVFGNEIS
Procedure, shortened: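 VDR-bla cells were plated 4 h at 37C/5% CO2, then exposed to compounds in DMSO for 16 h. After LiveBLAzer B/G FRET substrate addition and 2 h at room temperature, beta-lactamase reporter fluorescence was read.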

[6] = qHTS assay to identify small molecule agonists of the vitamin D receptor (VDR) signaling pathway - cell viability counter screen (AID 743224); also: nearly all actives have a fitted effect of over 50% in size; also: potency is read from the fitted curve at half-maximal effect
Procedure, shortened: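 VDR-bla cells were preincubated 4 h at 37C/5% CO2, then exposed to compounds for 16 h. After the 2 h room-temperature bla FRET read, CellTiter-Glo was added to the same wells and luminescence read after 30 min.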

[7] = qHTS assay to identify small molecule agonists of the NFkB signaling pathway - cell viability counter screen (AID 1159515; calls by dose curve; also: series mostly up to about 61 µM; nearly all actives have a fitted effect of over 55% in size)
Procedure, shortened: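 NFkB-bla ME-180 cells, 2,000/well, were plated overnight at 37 C, 5% CO2, then exposed to compounds in DMSO for 5 hr. After the bla FRET read, CellTiter-Glo was added to the same wells; luminescence was read after 30 min at room temperature.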

[8] = qHTS assay to identify small molecule agonists of the endoplasmic reticulum stress response signaling pathway (AID 1159516; active = well fitted activation curve with a large enough effect in the signal ratio in the repeat runs, not every such curve was filed as active; the % refers to the signal ratio; also: potency is read from the fitted curve at half-maximal effect)
Procedure, shortened: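 CellSensor ESRE-bla HeLa cells, carrying a beta-lactamase reporter driven by the ER stress response element, were plated overnight and exposed to compounds for 5 hr at 37 C. Reporter activity was read as FRET substrate fluorescence after 2 hr at room temperature.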

[9] = qHTS assay to identify small molecule agonists of the endoplasmic reticulum stress response signaling pathway - cell viability counter screen (AID 1159517; calls by dose curve; also: series mostly up to about 61 µM; nearly all actives have a fitted effect of over 50% in size)
Procedure, shortened: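 Counter-screen wells were identical to the reporter wells. Cells were plated at 1,500 per well and dosed for 5 hr, then read for luminescence 30 min after CellTiter-Glo addition.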

[10] = qHTS assay to identify small molecule antagonists of the retinoid-related orphan receptor gamma (ROR-gamma) signaling pathway - cell viability counter screen (AID 1159520); also: nearly all actives have a fitted effect of over 50% in size
Procedure, shortened: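 Tet-on ROR gamma CHO cells were given compounds for 2 hr, then doxycycline hyclate at 1 uM final, and incubated 16 hr at 37 C. Viability was measured as ATP content by CellTiter-Glo luminescence.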

[11] = molecular target: Nuclear receptor ROR-gamma (Homo sapiens) (UniProt P51449); experiment: qHTS assay to identify small molecule antagonists of the retinoid-related orphan receptor gamma (ROR-gamma) signaling pathway (AID 1159521; also: nearly all actives have a fitted effect of over 50% in size; also: potency is read from the fitted curve at half-maximal effect)
Procedure, shortened: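 CHO Tet-on RORγ, RORE-luc reporter. Cpd 2 h pre-incubation, then dox hyclate 1 uM final, 16 h, 37 C/5% CO2. ONE-Glo luminescence; decrease = antagonist.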

[12] = qHTS assay to identify small molecule agonists of the AP-1 signaling pathway - cell viability counter screen (AID 1159525; calls by dose curve; also: nearly all actives have a fitted effect of over 55% in size)
Procedure, shortened: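 AP-1-bla ME-180 cells in Opti-MEM with 0.5% dialyzed FBS, compound exposure 5 h at 37 C in 15-point titration. Viability read in the same wells as ATP content by CellTiter-Glo luminescence, normalised to tetra-n-octylammonium bromide and DMSO controls.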

[13] = qHTS assay to identify small molecule agonists of the AP-1 signaling pathway (AID 1159526; calls by dose curve)
[14] = molecular target: Retinoic acid receptor RXR-alpha (Homo sapiens) (UniProt P19793); experiment: qHTS assay to identify small molecule agonists of the RXR signaling pathway (AID 1159527; calls by dose curve; also: nearly all actives have a fitted effect of over 35% in size; also: potency is read from the fitted curve at half-maximal effect)
Sequence of Retinoic acid receptor RXR-alpha (Homo sapiens) (P19793 whole entry, looked up): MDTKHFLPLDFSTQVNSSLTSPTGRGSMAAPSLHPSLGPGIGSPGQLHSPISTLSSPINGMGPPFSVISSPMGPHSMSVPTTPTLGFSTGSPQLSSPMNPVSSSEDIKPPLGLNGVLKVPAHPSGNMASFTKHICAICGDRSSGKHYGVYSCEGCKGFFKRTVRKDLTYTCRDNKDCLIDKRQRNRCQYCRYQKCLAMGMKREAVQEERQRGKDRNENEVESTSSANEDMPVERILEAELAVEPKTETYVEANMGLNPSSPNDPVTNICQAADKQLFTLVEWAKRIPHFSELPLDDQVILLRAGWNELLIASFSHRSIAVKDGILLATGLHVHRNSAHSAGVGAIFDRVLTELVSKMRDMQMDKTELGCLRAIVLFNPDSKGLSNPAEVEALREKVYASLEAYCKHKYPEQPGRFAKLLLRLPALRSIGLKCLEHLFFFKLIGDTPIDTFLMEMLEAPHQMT
Procedure, shortened: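 Read-out: beta-lactamase FRET ratio (405 nm excitation, 460 and 530 nm emission) after 2 hr substrate loading at room temperature. Cells were RXR-alpha-UAS-bla HEK 293T treated with compounds for 16 hr in 2% charcoal-stripped FBS medium.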

[15] = qHTS assay to identify small molecule antagonists of the farnesoid-X-receptor (FXR) signaling pathway - cell viability counter screen (AID 743221; active = well fitted cell-killing curve with a large enough effect in the repeat runs, not every such curve was filed as active; also: nearly all actives have a fitted effect of over 50% in size; also: potency is read from the fitted curve at half-maximal effect)
Procedure, shortened: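 Luminescence from CellTiter-Glo measures cytotoxicity in GeneBLAzer FXR-UAS-bla HEK 293T cells. Cells were exposed to compounds with 50 uM chenodeoxycholic acid (final) for 16 h at 37 C, in wells also used for the reporter readout.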

[16] = molecular target: Vitamin D3 receptor (Homo sapiens) (UniProt P11473); experiment: qHTS assay to identify small molecule antagonists of the vitamin D receptor (VDR) signaling pathway (AID 743223; active = well fitted inhibition curve with a large enough effect in the signal ratio in the repeat runs, not every such curve was filed as active; the % refers to the signal ratio; also: potency is read from the fitted curve at half-maximal effect)
Procedure, shortened: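 Antagonist mode uses 1alpha,25-dihydroxyvitamin D3 at 3 nM final as stimulus. VDR-bla cells receive compounds in DMSO, incubate 16 h at 37C, then a beta-lactamase FRET substrate for 2 h at room temperature before fluorescence measurement.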

[17] = qHTS assay to identify small molecule antagonists of the vitamin D receptor (VDR) signaling pathway - cell viability counter screen (AID 743225); also: nearly all actives have a fitted effect of over 50% in size; also: potency is read from the fitted curve at half-maximal effect
Procedure, shortened: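 Read-out: CellTiter-Glo luminescence measured 30 min after reagent addition at room temperature. Cells were VDR-bla HEK 293T exposed 16 h at 37C, 5% CO2, to compound with 3 nM final calcitriol agonist.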

[18] = molecular target: Bile acid receptor (Homo sapiens) (UniProt Q96RI1); experiment: qHTS assay to identify small molecule antagonists of the farnesoid-X-receptor (FXR) signaling pathway (AID 743217; active = well fitted inhibition curve with a large enough effect in the signal ratio in the repeat runs, not every such curve was filed as active; the % refers to the signal ratio)
Sequence of Bile acid receptor (Homo sapiens) (Q96RI1 whole entry, looked up): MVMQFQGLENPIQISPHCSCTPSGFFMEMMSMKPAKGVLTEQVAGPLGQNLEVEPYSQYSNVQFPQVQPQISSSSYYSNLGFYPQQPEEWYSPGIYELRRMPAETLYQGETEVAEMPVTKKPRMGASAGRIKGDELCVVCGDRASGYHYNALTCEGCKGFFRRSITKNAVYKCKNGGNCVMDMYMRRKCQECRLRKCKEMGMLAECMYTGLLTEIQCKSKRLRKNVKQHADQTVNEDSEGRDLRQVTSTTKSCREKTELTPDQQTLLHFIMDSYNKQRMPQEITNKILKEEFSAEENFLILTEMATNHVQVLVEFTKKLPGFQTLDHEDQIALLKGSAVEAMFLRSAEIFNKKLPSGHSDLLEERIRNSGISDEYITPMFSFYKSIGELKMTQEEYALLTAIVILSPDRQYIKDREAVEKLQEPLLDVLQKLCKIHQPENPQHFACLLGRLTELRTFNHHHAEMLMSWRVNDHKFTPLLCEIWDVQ
Procedure, shortened: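 FXR-UAS-bla HEK 293T cells pre-incubated 5 h at 37 °C, then exposed to compounds with chenodeoxycholic acid (50 uM final) for 16 h at 37 °C. Beta-lactamase reporter read by LiveBLAzer B/G FRET substrate fluorescence after 2 h at room temperature.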

[19] = molecular target: Bile acid receptor (Homo sapiens) (UniProt Q96RI1); experiment: qHTS assay to identify small molecule agonists of the farnesoid-X-receptor (FXR) signaling pathway (AID 743220; active = well fitted activation curve with a large enough effect in the signal ratio in the repeat runs, not every such curve was filed as active; the % refers to the signal ratio; also: potency is read from the fitted curve at half-maximal effect)
Procedure, shortened: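 Beta-lactamase reporter under UAS control in GeneBLAzer FXR HEK 293T cells (5000/well) measured with LiveBLAzer FRET substrate after 2 h at room temperature. Compound exposure lasted 16 h at 37C.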

[20] = molecular target: Peroxisome proliferator-activated receptor delta (Homo sapiens) (UniProt Q03181); experiment: qHTS assay to identify small molecule agonists of the peroxisome proliferator-activated receptor delta (PPARd) signaling pathway (AID 743212; calls by dose curve; also: potency is read from the fitted curve at half-maximal effect)
Procedure, shortened: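 Quantitative high-throughput agonist screen in a HEK293H beta-lactamase reporter line under UAS control. Compounds in DMSO, at 37 C. Fluorescence read after 2 h with FRET substrate at room temperature.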

SMILES	Potency [1]	Potency [2]	Potency [3]	Potency [4]	outcome [5]	Potency [6]	Potency [7]	Potency [8]	Potency [9]	Potency [10]	Potency [11]	Potency [12]	outcome [13]	Potency [14]	Potency [15]	Potency [16]	Potency [17]	Potency [18]	Potency [19]	Potency [20]
Cc1nnc(NS(=O)(=O)c2ccc(N)cc2)s1	inactive	inactive	inactive	inactive	inactive	inactive	inactive	inactive	inactive	inactive	inactive	inactive	inactive	inactive						
Clc1cccc(Cl)c1NC1=NCCN1	inactive	inactive		inactive		inactive	inactive	inactive	inactive	inactive	inactive	inactive	inactive	inactive	inactive	inactive	inactive			
COc1ccc2cc3[n+](cc2c1OC)CCc1cc2c(cc1-3)OCO2	inactive	inactive	inactive	inactive		inactive	inactive	inactive	inactive	inactive	inactive	inactive	inactive		inactive	inactive		inactive	inactive	
CC/C(C)=N/O	inactive	inactive		inactive		inactive	inactive	inactive	inactive	inactive	inactive	inactive	inactive	inactive		inactive	inactive			
Nc1nc(N)c2nc(-c3ccccc3)c(N)nc2n1	inactive	inactive		inactive		inactive	inactive	49 µM (active) and 21.3 µM (active)	inactive	inactive	inactive	inactive		19 µM (active)			inactive		49.5 µM (active) and 21.1 µM (active)	24.5 µM (active) and 23.7 µM (active)
C=C(C)CC(C)(C)C	inactive	inactive		inactive	inactive	inactive	inactive	inactive	inactive	inactive	inactive	inactive	inactive	inactive	inactive	inactive		inactive	inactive	
Cc1ccccc1Cl	inactive	inactive	inactive	inactive		inactive	inactive	inactive		inactive	inactive	inactive	inactive	inactive	inactive	inactive	inactive	inactive	inactive	inactive
CCCCCCCCCCCCCC(=O)O	inactive	inactive		inactive	inactive	inactive	inactive	inactive	inactive	inactive	inactive	inactive	inactive	inactive	inactive	inactive	inactive	inactive	inactive	
CCCCC(=O)O	inactive	inactive		inactive	inactive	inactive	inactive	inactive	inactive	inactive	inactive	inactive	inactive	inactive		inactive		inactive	inactive	
CCCN(CCC)C(=O)SCC	inactive	inactive		inactive		inactive	inactive	inactive	inactive	inactive	inactive	inactive	inactive	12.3 µM (active)	inactive	inactive	inactive			
CCCCCCCC(=O)O	inactive	inactive		inactive		inactive	inactive	inactive	inactive	inactive	inactive	inactive	inactive	inactive		inactive	inactive			
O=c1n(CCCN2CCN(c3cccc(Cl)c3)CC2)nc2ccccn12	inactive	inactive		inactive		inactive	inactive	inactive	inactive	inactive	inactive	inactive	inactive	inactive	inactive		inactive			
CCCOCC(C)O (configuration not stated)	inactive	inactive	inactive	inactive	inactive	inactive	inactive	inactive	inactive	inactive	inactive	inactive	inactive	inactive		inactive				
CC(=O)OCc1ccc2c(c1)OCO2	inactive	inactive		inactive		inactive	inactive	inactive	inactive	inactive	inactive	inactive	inactive	inactive	inactive	inactive	inactive	inactive	inactive	
O=C(O)Cc1c[nH]c2ccccc12	inactive	inactive		inactive	inactive	inactive	inactive	inactive	inactive	inactive	inactive	inactive	inactive	inactive	inactive	inactive		inactive	inactive	
CC(C)=CCC/C(C)=C/C=O	inactive	inactive	inactive	inactive		inactive	inactive	inactive	inactive	inactive	inactive	inactive	inactive	inactive	inactive	inactive	inactive			
O=Cc1ccc(CO)o1	inactive	inactive		inactive	inactive	inactive	inactive	inactive	inactive	inactive	inactive	inactive	inactive	inactive	inactive	inactive	inactive	inactive	inactive	
c1cnc2c(c1)ccc1cccnc12	698 nM (active) and 1.95 µM (active) and 692 nM (active)	0.389 µM (active)		inactive and 1.55 µM (active)	inactive	1.97 µM (active) and 2.75 µM (active) and 436 nM (active)	inactive	inactive	inactive	inactive	1.95 µM (active) and 5.45 µM (active) and 6.11 µM (active)	inactive			24.8 µM (active) and 776 nM (active) and 174 nM (active)	3.89 µM (active)	5.49 µM (active) and 7.76 µM (active)			
